# Reference: PubChem BioAssay AID720631 (The Scripps Research Institute Molecular Screening Center, 2013)
# The other results are listed elsewhere or left out. Values without a mark were called inactive. Activity calls are given as the source filed them.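 Rule for the calls: active = inhibition above the mean of compounds lying within the control limits plus 3 SD (cut at about 16% in these data); inactive = the rest.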
# Molecular target: Fibrinogen beta chain (Homo sapiens) (UniProt P02675)
# Test: inhibitors of Tn6 peptide binding to fibrin DD(E), confirmation, biochemical, fluorescence polarization, human fibrin, Tn6 probe (AID 720631);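 note: 0% = plate median of compound wells and 100% = inhibitor peptide control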
# Conditions: FP displacement of TRITC-Tn6 peptide from DD(E); at 8.3 µM; stronger effect = higher value; 0% = per-plate median of test wells
# Fibrinogen beta chain (Homo sapiens), sequence (P02675 whole entry, looked up): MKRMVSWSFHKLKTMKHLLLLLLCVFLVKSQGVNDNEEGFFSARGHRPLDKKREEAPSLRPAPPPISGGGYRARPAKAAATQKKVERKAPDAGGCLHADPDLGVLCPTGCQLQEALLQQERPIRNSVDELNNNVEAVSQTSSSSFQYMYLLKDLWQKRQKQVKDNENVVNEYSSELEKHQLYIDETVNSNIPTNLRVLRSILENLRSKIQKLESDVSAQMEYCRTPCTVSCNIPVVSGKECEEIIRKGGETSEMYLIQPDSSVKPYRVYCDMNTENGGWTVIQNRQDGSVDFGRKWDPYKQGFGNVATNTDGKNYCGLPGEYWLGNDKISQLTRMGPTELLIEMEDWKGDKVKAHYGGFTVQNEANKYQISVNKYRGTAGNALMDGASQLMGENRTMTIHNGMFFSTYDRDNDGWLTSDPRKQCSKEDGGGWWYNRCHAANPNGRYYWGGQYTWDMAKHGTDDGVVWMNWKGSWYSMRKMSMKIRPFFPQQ
row,SMILES,inhibition
1,CCOCC(=O)NCc1ccc2c(c1)cc(C)n2C,0.62%
2,CCc1cc(-c2nnc(SCC(=O)NC3CC3)n2C)cs1,2.54%
3,Cc1nn(C)cc1N1C(=O)c2cccc3c(N)ccc(c23)C1=O,1.67%
4,Cc1ccc(NC(=O)CN2CCc3ccccc3C2)cc1,-6.7%
5,O=C(CCl)NNc1cccc(Cl)n1,4.87%
6,COc1cc(NC(=O)c2ccc(CNc3c(N4CCCC4)c(=O)c3=O)cc2)cc(OC)c1OC,-4.66%
7,CCc1ccccc1NC(=S)Nc1cc(OC)c(NC(=O)C(C)C)cc1OC,-4.51%
8,Cc1cc2nc3c(=O)[nH]c(=O)nc-3n(C[C@H](O)[C@H](O)[C@H](O)CO)c2cc1C,12.4%
9,Cc1nnsc1S(=O)(=O)Cc1ccccc1Cl,-10.5%
10,CN1c2ccc(C=O)c3c(C=O)ccc(c23)N(C)C1(C)C,-6.98%
11,O=C(NCCNc1ccccc1[N+](=O)[O-])c1ccccc1F,-1.55%
12,Oc1ccc(N=Cc2sc3ccccc3c2Cl)cc1,-11.2%
13,Cc1ccc(-c2nn(-c3ccccc3)cc2/C=C/C(=O)Nc2cccc(S(N)(=O)=O)c2)cc1,4.74%
14,O=c1[nH]n(-c2ccc([N+](=O)[O-])cc2)c(=O)c2ccccc12,12.3%
15,COc1ccc(Nc2nc(-c3ccccc3)cs2)cc1,-0.61%
16,Cc1cc2cc(CNC(=O)c3ccc(S(=O)(=O)N4CCOCC4)cc3)ccc2[nH]1,-6.87%
17,CCOC(=O)N1CCN(Cc2nc(N)nc(Nc3ccc(C)cc3)n2)CC1,-3.1%
18,CONc1nc2nonc2nc1NOC,-1.66%
19,Cc1ccc(-c2nc(C)sc2CC(=O)O)cc1,1.06%
20,COc1ccc(Nc2nc(-c3cccnc3)nc3ccccc23)cn1,-6.63%
21,COc1ccc(N2C(=O)NC(NS(=O)(=O)c3ccc(Cl)cc3)(C(F)(F)F)C2=O)cc1 (stereo unspecified),1.83%
22,Cc1cc2ccccc2n1CCNC(=O)COc1ccc2ccccc2c1,12.1%
23,O=c1cc(Cn2nnc(-c3ccc(Cl)cc3)n2)nc2sccn12,-6.19%
24,O=C(Nc1cccc(-c2nc3ccccc3[nH]2)c1)c1ccc(C(=O)Nc2cccc(-c3nc4ccccc4[nH]3)c2)cc1,29.2% (active)
25,Cc1cc(C)c2nc(NC(=O)C3CCCO3)sc2c1 (stereo unspecified),4.35%
26,CCC1C(=O)NCCN1C(=O)c1ccc2nc(Cc3ccc(OC)cc3)oc2c1 (stereo unspecified),-13.1%
